Data published in PubChem BioAssay (Tox21).
Inconclusive results are not listed. Calls of active or inactive are those of the source. Calls come from the whole dose curve; as a rule, active = well fitted activation curve with a large enough effect in the signal ratio in the repeat runs, with a control signal flat (not every such curve was filed as active); inconclusive = weak or mixed curves; inactive = flat fitted curve, though single readings scatter; the % refers to the signal ratio.

assay: qHTS assay for small molecule activators of the heat shock response signaling pathway (AID 743210); conditions: HeLa HSE-bla reporter, beta-lactamase ratio, 5 h; series mostly up to 62.6 µM
Summary of the method: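 HSE-bla HeLa cells (beta-lactamase reporter under heat shock response elements) were exposed to compounds for 5 h at 37 C, then loaded with LiveBLAzer B/G FRET substrate for 2.5 h at room temperature before fluorescence reading.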

| SMILES | outcome |
| --- | --- |
| c1ccccc1 | inactive |
| CCN(CC)C(=O)C1CN2CCc3cc(OC)c(OC)cc3C2CC1OC(C)=O (stereo not given) | inactive |
| O=C(CN1CCN(Cc2ccc3c(c2)OCO3)CC1)N1c2ccccc2Sc2ccccc21 | inactive |
| CC(CC(=O)O)CC(C)(C)C (stereo not given) | inactive |
| CCC(CO)CO | inactive |
| CC(=O)OC(C)(C)Cc1ccccc1 | inactive |
| CCOC(=O)CC#N | inactive |
| CC(=O)OCCCc1ccccc1 | inactive |
| Nc1ccc(C(=O)OCC(O)CO)cc1 (stereo not given) | inactive |
| O=S(=O)(O)c1cc(O)ccc1O | inactive |
| O=C(O)c1ccc(OCCN2CCCCC2)cc1 | inactive |
| CCCCCCCCCCCCCCCCCCN(C)C | inactive |
| C[Si]1(C)N[Si](C)(C)N[Si](C)(C)N1 | inactive |
| Cc1ccc(C(=O)C(=O)O)cc1C | inactive |
| CCCCC(CC)CNC(=O)CC(C)OC(=O)CCC(=O)O (stereo not given) | inactive |
| CC(=O)OC[C@H]1O[C@@H](OC(C)=O)[C@H](OC(C)=O)[C@@H]1OC(C)=O | inactive |
| N#CCCOCCOCCC#N | inactive |
| CC(C)CCC(=O)CCC(C)C | inactive |
| Nc1nc(=O)n([C@@H]2O[C@H](CO)[C@@H](O)[C@@H]2F)cc1I | inactive |
| CCOC(=O)C(=O)c1csc(NC=O)n1 | inactive |
| CC(C)=CC(C)(C)C | inactive |
| O=C1OC(=O)c2cc(Oc3ccc4c(c3)C(=O)OC4=O)ccc21 | inactive |
| CO/N=C(/C(=O)N[C@@H]1C(=O)N2C(C(=O)O)=C(Cn3nnc(C)n3)CS[C@H]12)c1csc(N)n1 | inactive |
| COc1cc([N+](=O)[O-])ccc1N | inactive |
| C/C=C(\C)C(=O)OCC/C=C\CC | inactive |
